Test results published in PubChem BioAssay (EPA / NIEHS).
Active and inactive are the calls of the source. Rule for the calls: active = hit-call score of the fitted dose curve at least 0.9, where 1 is the maximum; inactive = score below 0.9.

Experiment: ATG_RORE_CIS: Attagene CIS-FACTORIAL HepG2 Assay for human RAR-related Orphan Receptor Element (RORE) (AID 2282959)
Details: HepG2 Attagene cis-factorial RORE reporter, mRNA; actives raise or lower the signal
Description: ATG_CIS is a cell-based, multiplexed-readout assay that uses HepG2, a human liver cell line, with measurements taken at 24 hours after chemical dosing in a 24-well plate.ATG_RORE_CIS is one of 52 assay component(s) measured or calculated from the ATG_CIS assay. It is designed to make measurements of mRNA induction, a form of inducible reporter, as detected with fluorescence intensity signals by Reverse transcription polymerase chain reaction (RT-PCR) and Capillary electrophoresis technology.Data from the assay component ATG_RORE_CIS was analyzed into 1 assay endpoint. This assay endpoint, ATG_RORE_CIS, was analyzed with bidirectional fitting relative to DMSO as the negative control and baseline of activity. Using a type of inducible reporter, measures of mRNA for gain or loss-of-signal activity can be used to understand the reporter gene at the transcription factor-level as they relate to the gene RORA and RORB and RORC. Furthermore, this assay endpoint can be referred to as a primary readout, because this assay has produced multiple assay endpoints where this one serves a reporter gene function. To generalize the intended target to other relatable targets, this assay endpoint is annotated to the nuclear receptor intended target family, where the subfamily is orphan.
Human liver HepG2 cells are transiently transfected with multiple reporter transcription units (MRTUs) in 6-well plates using FuGene 6 reagent (Roche; 3 ml FuGene/1 mg DNA). The MRTU constructs are regulated by a cis-regulating element (promoter). […] A major difference between the CIS and TRANS system is that in CIS activities of endogenous TFs are measured, whereas the TRANS assay evaluates changes in activities of exogenous, chimeric NR-Gal4 proteins. […] At the end of 24 hour incubation, total RNA was isolated using TriZol reagent (Invitrogen). The isolated RNA is then reverse-transcribed using oligo(dT) primer and Mo-MLV reverse transcriptase (Invitrogen) with DNAse I (Ambion) treatment for 30 min. The one-tenth of the produced cDNA was amplified by PCR using Taq DNA polymerase (Invitrogen) and two reporter sequence-specific primers. The PCR products were fluorescently labeled by primer extension with 6-arboxyfluorescein (6-FAM) 5'-labeled reporter sequence-specific primer (2 min at 95 C, 20 s at 68 C and 10 min at 72 C) and these products were digested with 5U of HpaI (New England Biolabs) for 2h at 37 C. The fragments were purified using Qiaquick PCR columns (Qiagen), analyzed on an ABI 3130xL genetic analyzer (Applied Biosystems) with peak positions identified by using a set of X-rhodamine (ROX)-labeled MapMarker1000 molecular weight standards (BioVentures). The raw capillary electrophoresis data was processed using Attagraph software (Attagene).

Row | SMILES | outcome
1 | CC(C)(O)C#N | inactive
2 | CC(C)C#N | inactive
3 | CC1(C)[C@H](C(=O)O[C@H](C#N)c2cccc(Oc3ccccc3)c2)[C@@H]1C=C(Br)Br | inactive
4 | O=P(O)(Oc1ccccc1)Oc1ccccc1 | inactive
5 | COc1cc(OC)nc(Oc2cccc(Oc3nc(OC)cc(OC)n3)c2C(=O)O)n1 | inactive
6 | O=c1c2ccccc2c(=O)c2c1cc(Cl)c1[nH]c3c([nH]c12)c(Cl)cc1c(=O)c2ccccc2c(=O)c13 | inactive
7 | C=CCc1ccc(OC(=O)Cc2ccccc2)c(OC)c1 | inactive
8 | CC(=O)/C=C/c1ccccc1 | inactive
9 | CN(C)N | inactive
10 | [CH3][Sn]([CH3])([Cl])[Cl] | inactive
11 | CCOP(=O)(OCC)OCC | inactive
12 | Cc1ccc(C)c2ccccc12 | inactive
13 | CCNCC | inactive
14 | Nc1ccc(-c2ccc(N)c(N)c2)cc1N | inactive
15 | [Cl-].[Cl-].[Cl-].[Yb+3] | inactive
16 | COC(C)(C)CCC[C@H](C)C/C=C/C(C)=C/C(=O)OC(C)C | inactive
17 | CN(C)CCC#N | inactive
18 | CCOC(=O)C1OC1(C)c1ccccc1 (stereo not given) | inactive
19 | C[C@]12CC[C@H]3[C@@H](CC[C@@]45O[C@@H]4C(O)=C(C#N)C[C@]35C)[C@@H]1CC[C@@H]2O | inactive
20 | C[N+](C)(C)CC(=O)[O-] | inactive

Row | SMILES | outcome
21 | CN1C(=O)CCS(=O)(=O)C1c1ccc(Cl)cc1 (stereo not given) | inactive
22 | C[N+](C)(C)CC(=O)O | inactive
23 | CCC(C)c1cc(C(C)(C)C)cc(-n2nc3ccccc3n2)c1O (stereo not given) | inactive
24 | O=S(=O)(c1ccccc1)c1ccccc1 | inactive
25 | Cc1ncc(C[n+]2csc(CCO)c2C)c(N)n1 | inactive
26 | c1ccc2c(c1)CCCC2 | inactive
27 | CC(C)(C)C(=O)CCl | inactive
28 | Cc1ccccc1CCl | inactive
29 | O=C1C=CC(=O)C=C1 | inactive
30 | O=P1(NCCCl)OCCCN1CCCl (stereo not given) | inactive
31 | c1ccc(P(c2ccccc2)c2ccccc2)cc1 | inactive
32 | [N-]=[N+]=CC(=O)OC[C@H](N)C(=O)O | inactive
33 | CCOP(=O)(OCC)Oc1ccc([N+](=O)[O-])cc1 | inactive
34 | O=CNC(N1CCN(C(NC=O)C(Cl)(Cl)Cl)CC1)C(Cl)(Cl)Cl (stereo not given) | inactive
35 | CC(C)(C)C(O)C(Oc1ccc(-c2ccccc2)cc1)n1cncn1 (stereo not given) | inactive
36 | CCC(C)(C)O | inactive
37 | CC(C)[C@@H](C(=O)O[C@@H](C#N)c1cccc(Oc2ccccc2)c1)c1ccc(Cl)cc1 | inactive
38 | C[C@]12CC[C@H](O)C[C@H]1CC[C@@H]1[C@@H]2C[C@@H](O)[C@]2(C)[C@@H](C3=CC(=O)OC3)CC[C@]12O | inactive
39 | ClCC(Cl)Cl | inactive
40 | Nc1ccc(Cl)c(Cl)c1 | inactive
